Assay results reported in PubChem BioAssay AID1626 (SRMLSC, 2009).
Where “and” joins values, the source holds several entries; their conditions need not be identical. Equal entries are not always repeated. In all, about 220,000 compounds went through this assay and about 2,000 (0.91%) were called active. Inconclusive results (about 2%) are left out. Cut-off read from the data, not from the text of the source: inconclusive = inhibition above about 80% without an active follow-up result; inactive = below that; test concentration not stated here. A selection follows. Potency and affinity values are given separately.

test: M. tuberculosis H37Rv growth inhibitors, H37Rv strain (AID 1626); conditions: hits give high values, concentration not given here;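 note: bacteria incubated seven days before Alamar blue readout; 0% = bacteria only wells and 100% = bacteria with antibiotic wells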

Q: With CC(C)(C)c1cc(C(=O)NCC(=O)OCC(=O)c2cccc([N+](=O)[O-])c2)cc(C(C)(C)C)c1 as the compound, how does the inhibition read?
A: -4.29% (inactive)

Q: For Cc1cccc([N+](=O)[O-])c1NC(=O)CN(Cc1ccccc1)Cc1ccccc1, which inhibition is on record?
A: -0.69% (inactive)

Q: For CN(CCc1ccccn1)c1ncnc2[nH]ncc12, which inhibition is on record?
A: 2.15% (inactive)

Q: Which inhibition does the source give for O=C(NCc1ccccn1)c1ccc(Br)s1 here?
A: -0.44% (inactive)

Q: Which inhibition does the source give for O=C(Nc1nccs1)c1cc(Cl)ccc1[N+](=O)[O-] here?
A: 3.23% (inactive)

Q: Which inhibition does the source give for Cc1csc(NC(=O)c2ccc(Cl)cc2[N+](=O)[O-])n1 here?
A: -4.05% (inactive)

Q: With COc1cccc2sc(NN)nc12 as the compound, how does the inhibition read?
A: 7.32% (inactive)

Q: Which inhibition does the source give for COc1ccc(-c2csc(NC(=O)C3CC(=O)N(c4ccc5c(c4)OCCO5)C3)n2)cc1 (centres undefined) here?
A: 28% (inactive)

Q: With CC(=O)Nc1ccc(-c2csc(NC(=O)C3CC(=O)N(c4ccc5c(c4)OCCO5)C3)n2)cc1 (centres undefined) as the compound, how does the inhibition read?
A: -1.99% (inactive)

Q: Which inhibition does the source give for COc1cccc2sc(Nc3nc(-c4ccncc4)cs3)nc12 here?
A: 1.36% (inactive)

Q: Which inhibition does the source give for O=C(Nc1nc(-c2cc(Cl)sc2Cl)cs1)c1ccc(Br)s1 here?
A: 1.52% (inactive)

Q: With Cc1ccc(C(=O)Nc2nc(-c3cc(Cl)sc3Cl)cs2)cc1 as the compound, how does the inhibition read?
A: 3.4% (inactive)

Q: With COc1ccccc1C(=O)Nc1c(C)cc(Br)cc1C as the compound, how does the inhibition read?
A: 21.1% (inactive)

Q: Which inhibition does the source give for CCCN1C(=O)C(O)(CC(=O)c2cccc(OC)c2)c2ccccc21 (centres undefined) here?
A: -1.3% (inactive)

Q: With O=C(O)c1ccc(N2C(=O)CC(SC(=NCc3ccc4c(c3)OCO4)Nc3ccccc3)C2=O)cc1 (centres undefined) as the compound, how does the inhibition read?
A: 1.43% (inactive)

Q: For CCc1ccc(NC(=O)c2cnn(-c3ccccc3)c2C)cc1, which inhibition is on record?
A: 1.29% (inactive)

Q: Which inhibition does the source give for COc1ccc(-n2c(Cc3cccs3)nnc2SCC(=O)Nc2ccc3c(c2)OCCO3)cc1 here?
A: -1.02% (inactive)

Q: For COc1ccc(-c2cc(C(=O)NC3CCCC3)no2)cc1OC, which inhibition is on record?
A: 9.4% (inactive)

Q: With O=[N+]([O-])c1cccc(-c2nnc(CNC3CC3)o2)c1 as the compound, how does the inhibition read?
A: 1.99% (inactive)

Q: For CC(C)c1ccc(OCC(=O)N2CCCCCC2)c(Br)c1, which inhibition is on record?
A: 4.07% (inactive)

Q: For Cc1ccc(NC(=O)C2CC(=O)Nc3nncn32)cc1 (centres undefined), which inhibition is on record?
A: -5.26% (inactive)

Q: Which inhibition does the source give for Cc1c(Cl)cccc1S(=O)(=O)Nc1ccnn1C here?
A: -14.5% (inactive)

Q: Which inhibition does the source give for c1ccc(Nc2nc(-c3ccncc3)cs2)cc1 here?
A: 5.87% (inactive)

Q: For O=C(Nc1nccs1)C12CC3CC(C1)CC(C(=O)Nc1nccs1)(C3)C2, which inhibition is on record?
A: 1.25% (inactive)

Q: With c1ccc(-c2csc(Nc3cccnc3)n2)nc1 as the compound, how does the inhibition read?
A: 10.1% (inactive)

Q: Which inhibition does the source give for O=C(Nc1nc(-c2nc3ccccc3s2)cs1)C1CC1 here?
A: 7.59% (inactive)

Q: For O=C(Nc1ccccn1)C12CC3CC(C1)CC(C(=O)Nc1ccccn1)(C3)C2, which inhibition is on record?
A: -2.92% (inactive)

Q: Which inhibition does the source give for O=C(CCSc1ccccc1)Nc1nccs1 here?
A: 3.44% (inactive)

Q: Which inhibition does the source give for O=C(CCS(=O)(=O)c1ccccc1)Nc1nc(-c2ccccn2)cs1 here?
A: 73.5% (inactive)

Q: With O=C(CN1C(=O)CCC1=O)Nc1nc(-c2ccccn2)cs1 as the compound, how does the inhibition read?
A: 2.51% (inactive)

Q: For O=c1[nH]c(N2CCOCC2)nc2ncn(Cc3ccccc3)c12, which inhibition is on record?
A: -3.03% (inactive)

Q: With COc1ccc(NS(=O)(=O)c2ccc(Cl)c(C(=O)O)c2)cc1S(=O)(=O)N1CCCCC1 as the compound, how does the inhibition read?
A: -7.19% (inactive)

Q: Which inhibition does the source give for O=c1[nH]c(N2CCc3ccccc3C2)nc2c1CCC2 here?
A: -0.21% (inactive)

Q: With CCOC(=O)N1CCN(c2ccc([N+](=O)[O-])cc2F)CC1C (centres undefined) as the compound, how does the inhibition read?
A: 9.74% (inactive)

Q: With CCCCn1c(CNC(C)=O)nc2ccccc21 as the compound, how does the inhibition read?
A: 1.64% (inactive)

Q: Which inhibition does the source give for COC(=O)c1[nH]c2cc(C)ccc2c1NC(=O)CN1CCN(c2ccccc2OC)CC1 here?
A: 45% (inactive)

Q: With CCC(C)NC(=S)Nc1ccc(F)cc1 (centres undefined) as the compound, how does the inhibition read?
A: 0.18% (inactive)

Q: For CCc1nnc(NC(=O)C(NC(=O)c2ccccc2Cl)C(C)C)s1 (centres undefined), which inhibition is on record?
A: 3.06% (inactive)

Q: For Cc1csc(NC(=O)C(NC(=O)c2ccccc2F)C(C)C)n1 (centres undefined), which inhibition is on record?
A: 5.45% (inactive)

Q: With CCOC(=O)c1sc(=NC(=O)/C=C/c2ccccc2)n(C)c1C as the compound, how does the inhibition read?
A: -0.27% (inactive)

Q: Which inhibition does the source give for COc1ccc(/C(N)=N/OC(=O)c2ccc3c(c2)OCO3)cc1 here?
A: 3.21% (inactive)

Q: For O=[N+]([O-])c1cccc(Cl)c1CSc1ccccn1, which inhibition is on record?
A: 0.94% (inactive)

Q: With O=[N+]([O-])c1ncn(Cc2ccccc2Cl)n1 as the compound, how does the inhibition read?
A: 3.07% (inactive)

Q: For O=C(CCCn1cnc([N+](=O)[O-])n1)Nc1cccc(Cl)c1Cl, which inhibition is on record?
A: 1.24% (inactive)

Q: For O=C(COC(=O)/C=C/c1ccccc1)Nc1cc(C(F)(F)F)ccc1N1CCOCC1, which inhibition is on record?
A: -0.9% (inactive)

Q: With CC(C)N(Cc1cn(C)nc1-c1cccc(Cl)c1)Cc1nccn1C as the compound, how does the inhibition read?
A: 7.78% (inactive)

Q: Which inhibition does the source give for CN1CCC(=NNC(=O)COc2ccc(Cl)cc2)CC1 here?
A: 2.45% (inactive)

Q: Which inhibition does the source give for COc1ccccc1OCC(=O)NNc1c2ccccc2nc2ccccc12 here?
A: -2.19% (inactive)

Q: With Nc1ccc2oc3ccc(N)cc3c(=O)c2c1 as the compound, how does the inhibition read?
A: 3.5% (inactive)

Q: With O=[N+]([O-])c1ccc2c(c1)oc1ccccc12 as the compound, how does the inhibition read?
A: -1.07% (inactive)

Q: For Cc1cc(NC(=O)c2ccc3c(c2)C(=O)N(CC(C)C)C3=O)no1, which inhibition is on record?
A: 1.19% (inactive)

Q: Which inhibition does the source give for COc1ccc(-c2noc(CSc3nnc(CCc4ccccc4)n3-c3ccccc3)n2)cc1OC here?
A: 6.96% (inactive)

Q: For Fc1cccc(COc2ccccc2CNc2ccccc2)c1, which inhibition is on record?
A: 15.2% (inactive)

Q: With CCOc1ccccc1CNc1ccc(O)cc1 as the compound, how does the inhibition read?
A: -6.88% (inactive)

Q: With COc1ccc(-n2nnnc2SCC(=O)Nc2nc3c(s2)CCCC3)cc1 as the compound, how does the inhibition read?
A: -4.11% (inactive)

Q: Which inhibition does the source give for COc1ccc(C(=O)NCCN2C(=O)S/C(=C\c3cccnc3)C2=O)c(OC)c1OC here?
A: 8.22% (inactive)

Q: Which inhibition does the source give for Cc1n[nH]c(C)c1CCCCOc1ccccc1 here?
A: -2.76% (inactive)

Q: Which inhibition does the source give for Cc1cccc(C)c1OCCCCc1c(C)n[nH]c1C here?
A: 78.5% (inactive)

Q: For Cc1n[nH]c(C)c1CCCOc1ccccc1, which inhibition is on record?
A: -17.6% (inactive)

Q: Which inhibition does the source give for Cc1cccc(OCCCc2c(C)n[nH]c2C)c1 here?
A: 1.52% (inactive)

Q: With Cc1n[nH]c(C)c1CCOc1ccc(C(C)C)cc1 as the compound, how does the inhibition read?
A: -3.37% (inactive)

Q: Which inhibition does the source give for Cc1ccccc1OCCCc1c(C)n[nH]c1C here?
A: 33% (inactive)

Q: For Cc1nc(NC(=O)COC(=O)c2ccc(S(=O)(=O)N3CCc4ccccc4C3)cc2)c(Cl)cc1Cl, which inhibition is on record?
A: -3.47% (inactive)

Q: Which inhibition does the source give for COc1cc(NC(=S)N2CCC(C(O)(c3ccccc3)c3ccccc3)CC2)cc(OC)c1 here?
A: 4.64% (inactive)

Q: With COc1ccccc1C(=O)NNC(=O)c1nn(Cc2ccccc2)c(=O)c2ccccc12 as the compound, how does the inhibition read?
A: 2.78% (inactive)

Q: Which inhibition does the source give for Cc1[nH][nH]c(=O)c1N=Nc1ccc(Cl)cc1 here?
A: -0.49% (inactive)

Q: Which inhibition does the source give for O=c1cc(CSCc2ccc(Cl)cc2)[nH]c(=O)[nH]1 here?
A: 7.09% (inactive)

Q: For COc1cc2c(cc1NC(=O)CSc1nc3ccc(C)cc3[nH]1)oc1ccccc12, which inhibition is on record?
A: 51.1% (inactive)

Q: With COc1cc2c(cc1NC(=O)CSc1ccccc1)oc1ccccc12 as the compound, how does the inhibition read?
A: 83% (inactive)

Q: With COc1ccc(-c2cc(C(F)(F)F)n3nc(C(=O)Nc4c(C)n(C)n(-c5ccccc5)c4=O)cc3n2)cc1 as the compound, how does the inhibition read?
A: 8.28% (inactive)

Q: With CCNc1nc(Cl)nc(NNC(=O)C(C)Oc2ccccc2)n1 (centres undefined) as the compound, how does the inhibition read?
A: 0.39% (inactive)

Q: With CCN(c1ccc(NC(=O)CN2C(=O)NC3(CCOc4ccccc43)C2=O)cc1)C(C)C (centres undefined) as the compound, how does the inhibition read?
A: -1.8% (inactive)

Q: Which inhibition does the source give for N#CCSc1nnc(N)s1 here?
A: 8.52% (inactive)

Q: With Nc1c2c(nc3ccccc13)CCC2 as the compound, how does the inhibition read?
A: 3.36% (inactive)

Q: With Nc1c2c(nc3ccn(-c4ccccc4)c(=O)c13)CCCCC2 as the compound, how does the inhibition read?
A: 11.1% (inactive)

Q: For Cc1ccc(CNC(=O)C2CC(c3ccccc3F)=NO2)cc1 (centres undefined), which inhibition is on record?
A: 0.74% (inactive)

Q: Which inhibition does the source give for CCOC(=O)CN(C#N)c1nc(C)cc(C)n1 here?
A: -5.87% (inactive)

Q: Which inhibition does the source give for COC(=O)CN(C#N)c1nc(N(C)C)nc(N(C)C)n1 here?
A: -2.49% (inactive)

Q: For CCCCCCN1CCN(c2ccccc2Cl)CC1, which inhibition is on record?
A: 4.25% (inactive)

Q: Which inhibition does the source give for O=C(Nc1ccc(F)cc1F)Nc1ccccc1C(=O)NCCN1CCNC1=O here?
A: -7.32% (inactive)

Q: With CC(C)CCOCc1nc2sc3c(c2c(=O)[nH]1)CCC(C)C3 (centres undefined) as the compound, how does the inhibition read?
A: 5.08% (inactive)

Q: With CCOC(=O)c1nc2sc3c(c2c(=O)[nH]1)CCCC3 as the compound, how does the inhibition read?
A: 6.3% (inactive) and 4.22% (inactive)

Q: Which inhibition does the source give for CCOC(=O)N1CCC(NC(=O)CS(=O)Cc2nc(-c3ccc(OC)c(OC)c3)oc2C)CC1 (centres undefined) here?
A: 1.72% (inactive)

Q: With Cc1cc(N2CCCCC2)nc(NCc2ccccc2)n1 as the compound, how does the inhibition read?
A: 11.8% (inactive)

Q: With COc1ccc(Nc2cc(C)nc(NCc3ccccc3)n2)cc1 as the compound, how does the inhibition read?
A: 20.5% (inactive)

Q: With CCCCNc1cc(C)nc(NCc2ccccc2)n1 as the compound, how does the inhibition read?
A: 8.03% (inactive)

Q: Which inhibition does the source give for Cc1ccc(/C=N/Nc2cc(C)nc(NCc3ccccc3)n2)cc1 here?
A: -1.4% (inactive)

Q: With Cc1cc(OC2CCCCC2)nc(NCc2ccccc2)n1 as the compound, how does the inhibition read?
A: 6.25% (inactive)

Q: For Cc1cc(N/N=C/c2ccccc2)nc(NCc2ccccc2)n1, which inhibition is on record?
A: 7.85% (inactive)

Q: Which inhibition does the source give for COc1ccc(NC(=O)CCCCn2c(=O)[nH]c3ccccc3c2=O)cc1 here?
A: -8.84% (inactive)

Q: With CCc1cc(C(=O)N2CCc3c([nH]c4ccccc34)C2c2ccc(OC)cc2F)no1 (centres undefined) as the compound, how does the inhibition read?
A: 1.56% (inactive)

Q: With CC(=O)OC1c2ccccc2C(=O)N1Cc1ccccc1 (centres undefined) as the compound, how does the inhibition read?
A: -4.69% (inactive)

Q: Which inhibition does the source give for Cc1nc(SCCO)c2oc3ccccc3c2n1 here?
A: 10.1% (inactive)

Q: With Fc1cccc(CSc2ncnc3c2oc2ccccc23)c1 as the compound, how does the inhibition read?
A: 5.28% (inactive)

Q: Which inhibition does the source give for Cc1nc(SCC(=O)Nc2ccc(F)cc2)c2oc3ccccc3c2n1 here?
A: -5.02% (inactive)

Q: For Fc1ccc(CSc2ncnc3c2oc2ccccc23)cc1, which inhibition is on record?
A: 15.6% (inactive)

Q: With CCc1nc2c(c(=O)c3ccccc3n2C)c(=O)n1CCc1ccc(OC)cc1 as the compound, how does the inhibition read?
A: 19.9% (inactive)

Q: For O=C(NCc1nc(-c2ccc(C(F)(F)F)cc2)no1)Nc1ccc(F)cc1F, which inhibition is on record?
A: 8.4% (inactive)

Q: With O=C(NCc1nc(-c2ccc(C(F)(F)F)cc2)no1)Nc1ccc(OC(F)(F)F)cc1 as the compound, how does the inhibition read?
A: -5.05% (inactive)
